# According to PubChem BioAssay AID449762 (Southern Research Specialized Biocontainment Screening …, 2010):
# The campaign covered roughly 330,000 compounds. About 1,900 (0.58%) were called active. Not shown: some 4% with an inconclusive outcome. These entries were drawn from the full list. Measured potencies and affinities stand elsewhere. Values without a mark were called inactive. Rule as the data show it: inconclusive = inhibition above about 70% without an active follow-up result; inactive = below that.
# Assay: M. tuberculosis growth inhibition, HTS (AID 449762);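 also: bacterial growth assessed after seven days of incubation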
# Details: M. tuberculosis H37Rv growth inhibition, 7H9 media; at 25 µM; active compounds read high
row,Structure (SMILES),inhibition [%]
1,CC(=O)N1c2ccccc2C(C)(c2ccccc2)CC1(C)C (centres undefined),-5.59
2,CC1(c2cccc([N+](=O)[O-])c2)CC(C)(C)N(C(=O)c2ccccc2)c2ccccc21 (centres undefined),1.14
3,Cc1cc(C)c(S(=O)(=O)c2ccccc2C)c(SCC(C)C)n1,11
4,Cc1sc2ncn(/N=C/c3ccco3)c(=O)c2c1C,-10.2
5,Cc1ccc(/C=N/n2cnc3sc(-c4ccccc4)cc3c2=O)o1,44.5
6,CCCCn1nnnc1SCC(=O)Nc1cccc(C)c1,7.62
7,COc1ccc(CCN(C)C(=O)c2ccc(COc3ccccc3)o2)cc1OC,2.55
8,CC(O)(CS(=O)(=O)Cc1ccccc1)c1ccccc1Cl (centres undefined),-7.18
9,Cn1cnnc1SCC(=O)Nc1nc(-c2ccc(F)cc2)cs1,-5.61
10,CCCn1c(N2CCN(CC(=O)Nc3ccc4c(c3)OCCO4)CC2)nc2ccccc21,-1.09
11,O=C(Nc1cc(N2CCOCC2)ncn1)NC1(C(F)(F)F)Oc2ccccc2O1,-1.34
12,O=C(NCCN1CCOCC1)NC1(C(F)(F)F)Oc2ccc(Cl)cc2O1 (centres undefined),66.9
13,CCOC(=O)c1[nH]c2ccc(OCC)cc2c1NC(=O)CN1CCN(c2ccccc2)CC1,-2.46
14,CCOC(=O)c1[nH]c2ccc(F)cc2c1NC(=O)CN1CCc2cc(OC)c(OC)cc2C1,11.2
15,CNC(=S)N(C)CCc1cc2c(c(OC)c1C=C1C(=O)NC(=O)NC1=O)OCO2,-4.55
16,Cc1cc(C(=O)N[C@@H](c2ccccc2)[C@]2(C)C[C@H]2[C@@H](C)C(=O)Nc2ccc3ccccc3c2)no1,49.4
17,C[C@@H](C(=O)Nc1ccc2ccccc2c1)[C@@H]1C[C@@]1(C)[C@@H](NC(=O)c1ccccc1)c1ccccc1,27.7
18,Cc1ccc(/C=C/C(=O)N2CCN(S(=O)(=O)c3cccs3)CC2)o1,-4.62
19,Cc1ccc(S(=O)(=O)N2CCN(Cc3nc4sc5c(c4c(=O)[nH]3)CCCC5)CC2)cc1,1.29
20,Cc1ccc(S(=O)(=O)Oc2ccc(/C=N/NC(=O)c3c(Cl)cnn3C)cc2)cc1,25.4
21,CC(C)c1ccc(/C=N/NC(=O)c2c(Cl)cnn2C)cc1,-0.44
22,Fc1ccc(CN2CCN(c3ccc(Cl)cc3)CC2)cc1,9.18
23,CCn1c(N)c(C(=O)NCc2cccnc2)sc1=S,-1.76

row,Structure (SMILES),inhibition [%]
1,S=c1[nH]nc(C2CCCCC2)n1/N=C/c1ccccc1,9.46
2,S=c1[nH]nc(C2CCCCC2)n1/N=C/C(Cl)=C\c1ccccc1,-11
3,Cc1cc(-c2n[nH]c(=S)n2/N=C/C(Cl)=C/c2ccccc2)n[nH]1,1.35
4,CC(/C=N/n1c(-c2cc(C)[nH]n2)n[nH]c1=S)=C\c1ccccc1,-2.29
5,Fc1cccc2sc(Nc3nc4cc5c(cc4s3)OCCO5)nc12,45.4
6,Cc1c(Cl)cccc1NC(=S)N(CCN(C)C)C(C)c1ccccn1 (centres undefined),0.24
7,CCO[C@@H]1OC(C(=O)Nc2ccccc2)=C[C@H](c2ccc3c(c2)OCO3)[C@H]1CCCO,13.4
8,COc1cc(NC(=O)COC(=O)c2cc(S(=O)(=O)N3CCCCC3)ccc2Cl)c(C)cc1[N+](=O)[O-],-2.58
9,CCN1C(=O)[C@H]2[C@@H](c3ccc(-c4ccc(C(C)=O)cc4)cc3)N3CCC[C@@]3(C(=O)OC)[C@H]2C1=O,21.2
10,CCOc1ccc(C2c3[nH]c4ccccc4c3C[C@H]3C(=O)N(C4CC4)CC(=O)N23)cc1OC (some centres undefined),4.59
11,COc1ccc(C2c3[nH]c4ccccc4c3C[C@H]3C(=O)N(C4CCN(Cc5ccccc5)CC4)CC(=O)N23)c(OC)c1 (some centres undefined),30.2
12,COc1ccc(-c2nc3c(s2)CN(S(C)(=O)=O)CC3)cc1OC,-6.59
13,Cc1nn(-c2ccccc2)c(Cl)c1C(=O)N(C)CC(=O)Nc1cccc(F)c1,0.93
14,CCCn1c(-c2cc(OC)c(OC)c(OC)c2)nc2c1c(=O)[nH]c(=O)n2Cc1ccccc1,-2.63
15,Cc1nn(-c2ccccc2)cc1C(c1c(N)[nH]c(=S)[nH]c1=O)c1c(N)[nH]c(=S)[nH]c1=O,4.9
16,COc1ccc(NS(=O)(=O)c2ccc3nc(COc4ccc5ccccc5c4)[nH]c3c2)cc1,0.01
17,COc1ccc(NS(=O)(=O)c2ccc3nc(COc4ccc(C#N)cc4)[nH]c3c2)cc1,4.82
18,CCOc1ccc(N2C(=O)C3CC(C)=C(C)CC3C2=O)c([N+](=O)[O-])c1 (centres undefined),-11.3
19,CCCCCn1c(SC(C)C(C)=O)nc2c1c(=O)[nH]c(=O)n2C (centres undefined),-12.7
20,Cc1cc(Cl)c(OCCCN(C)C)c(Br)c1,2.02
21,COc1cc2[nH]c3c(Cl)ncnc3c2cc1OC,-3.36
22,COc1ccc2c([N+](=O)[O-])c(Cl)[nH]c2c1,-1.29
23,CCOC(=O)C1=C(C)OC(N)=C(C#N)C1c1c(C)nn(-c2ccccc2)c1Cl (centres undefined),-3.55

row,Structure (SMILES),inhibition [%]
1,Cc1ccc2c(c1)nnn2C1CCN(CC(=O)Nc2ccc(F)cc2)CC1,-1.73
2,Cc1ccc2c(c1)nnn2C1CCN(CC(=O)c2ccc(Cl)cc2)CC1,2.57
3,CCSC(=Nc1ccccc1)C1=C(O)COC1=O,3.26
4,OC(CNCCc1c[nH]c2ccccc12)c1ccccc1 (centres undefined),-1.92
5,NCC(c1ccc(Cl)cc1Cl)c1c[nH]c2ccccc12 (centres undefined),34.8
6,COC(=O)c1sc(N)c(C(=O)OC)c1COC(=O)C1CC(=O)N(Cc2ccco2)C1 (centres undefined),-7.71
7,CCOc1ccc(CCNS(=O)(=O)c2ccc3c(c2)NC(=O)CO3)cc1OCC,-0.19
8,c1ccc(NCc2nc3ccccc3n2CCOc2ccccc2)cc1,5.47
9,CCOc1ccc(NCc2nc3ccccc3n2CCOc2ccccc2)cc1,33.8
10,O=[N+]([O-])c1ccc(/C=N/Nc2nc(N3CCCCCC3)nc(N3CCCCCC3)n2)o1,-9.1
11,CCNc1nc(NCC)nc(N/N=C/c2ccccc2)n1,-2.44
12,CC(C)NS(=O)(=O)c1ccc(CCC(=O)N2CCC(C(N)=O)CC2)cc1,-7.28
13,Cc1ccccc1C(=O)Oc1cc(N)n(S(C)(=O)=O)n1,-5.9
14,NC(=O)CCCn1c(C(=O)c2ccc(Cl)cc2)c2ccc([N+](=O)[O-])cc2[n+]1[O-],-3.8
15,NCCCn1c(C(=O)c2ccc(Cl)cc2)c2ccc(C(F)(F)F)cc2[n+]1[O-],1.61
16,COc1ccc(CCN2CC(C(=O)NCc3ccco3)CC2=O)cc1OC (centres undefined),-1.89
17,CCN1CCN(c2ccc(S(=O)(=O)N3CCOCC3)cc2NC(=O)COc2ccc(F)cc2Cl)CC1,2.58
18,C[C@H](NC(N)=O)C(=O)Nc1ccc(OCc2ccccc2)cc1,2.2
19,C/C(=N\NC(=O)c1ccccc1F)c1ccc2c(c1)Nc1ccccc1S2,-0.8
20,C/C(=N\NC(=O)c1ccc(C)cc1C)c1ccc2c(c1)Nc1ccccc1S2,7.51
21,O=C1C=C(c2cccc3c2sc2ccccc23)C[C@@H](c2ccc(Cl)cc2)C1,-0.695
22,CSc1ccc(/C=C/C(=O)Nc2ccccc2)cc1,10.6
23,CCCC(=O)Nc1ccc(C(N)=O)cc1,-1.73

row,Structure (SMILES),inhibition [%]
1,CSc1nsc(SCC(=O)NC2CCCCC2)n1,66.1
2,Cc1nnc(SCC(=O)N2CCCCC2)s1,-0.73
3,COc1cc(OC)c(C(=O)OCC(=O)Nc2c(C)n(C)n(-c3ccccc3)c2=O)cc1OC,1.54
4,O=C1NC[C@H](c2ccccc2)N(CC2CCCCC2)C1=O,-2.23
5,C/C(=N\Nc1ccc([N+](=O)[O-])cc1)c1ccc(N)cc1,-12.2
6,C/C(=N\Nc1ccccc1)c1cccc(N)c1,-1.02
7,Cn1cnc(S(=O)(=O)N2CCN(c3ccc(Cl)cc3)CC2)c1,1.05
8,CC(C)COC(=O)Nc1ccccc1C(=O)N1CCOCC1,-0.44
9,Cc1ccc(N(Cc2cc3ccccc3[nH]c2=O)S(C)(=O)=O)cc1,-5.78
10,Cc1[nH]c2ccccc2c1C(C[N+](=O)[O-])c1cccc(O)c1 (centres undefined),0.72
11,O=c1[nH][nH]c(-c2ccccc2O)c1C(C[N+](=O)[O-])c1ccccc1 (centres undefined),25.6
12,O=C(N/N=C/c1ccco1)c1cc(-c2cccc(Br)c2)nc2ccccc12,5.09
13,Cc1cccc(NC(=S)/N=C(\N)Nc2nc(C)c3cc(C)ccc3n2)c1,8.71
14,CCOc1ccc2nc(N/C(N)=N/C(=S)Nc3ccc(OC)cc3)nc(C)c2c1,1.27
15,CCOc1ccc2nc(N/C(N)=N/C(=S)Nc3ccc(C)c(C)c3)nc(C)c2c1,39.5
16,CCNC(=S)/N=C(\N)Nc1nc(C)c2cc(C)ccc2n1,26.4
17,COc1ccc(N2CCN(C(=O)c3cc4cc(Cl)ccc4[nH]3)CC2)cc1,-7.94
18,COc1ccc(Cl)cc1NC(=O)CN1CCCCCC1,-5.19
19,Cc1ccc(S(=O)(=O)CC(=O)N2CCN(c3ccc(F)cc3)CC2)cc1,-10.4
20,O=c1c2ccccc2c(=O)n2n1Cc1ccccc1C2,0
